Results taken from the supplement of paper PMC12494721.
Structures can show the parent of a compound that is named as a salt.

Key:
Details in all cases: 20 µM; incubation time: 27 h, anaerobic, 37 °C;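 for the amine columns active = adjusted P below 0.05 in both replicates with a change the same way and a mean fold change under 0.8 or over 1.25; inactive = the rest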
[1] = test system: Clostridium sporogenes DSM 1664; experiment: growth (OD595) fold change vs plate DMSO controls (fold change (ratio)); higher = more growth
Summary of the method: (§1)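 Growth is expressed as the fold change relative to the median of the DMSO control wells on each plate. Cultures in mGAM were grown anaerobically in 96-well plates for 27 h at 37 °C, shaken, and read at 595 nm. Readings were blank-subtracted, corrected for compound background with 20 µM compound solutions in water, and converted to OD with a calibration factor of 5. Fold changes above 1.5 were set to NA, and each value is the mean of 2 biological replicates.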

Escherichia coli IAI1 [2] = experiment: as above
Summary of the method: as §1

[3] = test system: Klebsiella aerogenes DSM 30053; experiment: as above
Summary of the method: as §1

[4] = test system: Ruminococcus gnavus DSM 108212; experiment: as above
Summary of the method: as §1

[5] = test system: Klebsiella aerogenes DSM 30053; experiment: fold change of Histamine concentration vs plate DMSO controls (fold change (ratio)); higher = more amine produced, active = hit call of the paper (significant change in both replicates, either direction)
Summary of the method: (§2)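 Amines were quantified by LC–triple-quadrupole MS in dynamic MRM mode against external calibration curves, with drift correction within each batch. The samples were whole anaerobic mGAM cultures of four gut bacterial strains, grown for 27 h at 37 °C in 80 µL wells and extracted with cold acetonitrile/methanol with 0.1% formic acid, then centrifuged. Values are reported as fold change over DMSO controls on the same plate. The mean of 2 biological replicates is given.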

[6] = test system: Clostridium sporogenes DSM 1664; experiment: fold change of Tryptamine concentration vs plate DMSO controls (fold change (ratio)); higher = more amine produced, active = hit call of the paper (significant change in both replicates, either direction)
Summary of the method: as §2

[7] = test system: Ruminococcus gnavus DSM 108212; experiment: as above
Summary of the method: as §2

Escherichia coli IAI1 [8] = experiment: fold change of Putrescine concentration vs plate DMSO controls (fold change (ratio)); higher = more amine produced, active = hit call of the paper (significant change in both replicates, either direction)
Summary of the method: as §2

[9] = test system: Klebsiella aerogenes DSM 30053; experiment: as above
Summary of the method: as §2

Escherichia coli IAI1 [10] = experiment: fold change of Cadaverine concentration vs plate DMSO controls (fold change (ratio)); higher = more amine produced, active = hit call of the paper (significant change in both replicates, either direction)
Summary of the method: as §2

[11] = test system: Klebsiella aerogenes DSM 30053; experiment: as above
Summary of the method: as §2

[12] = test system: Ruminococcus gnavus DSM 108212; experiment: fold change of 2-Phenylethylamine concentration vs plate DMSO controls (fold change (ratio)); higher = more amine produced, active = hit call of the paper (significant change in both replicates, either direction)
Summary of the method: as §2

| Structure (SMILES) | growth [1] | growth (Escherichia coli IAI1 [2]) | growth [3] | growth [4] | fold change of Histamine concentration [5] | fold change of Tryptamine concentration [6] | fold change of Tryptamine concentration [7] | fold change of Putrescine concentration (Escherichia coli IAI1 [8]) | fold change of Putrescine concentration [9] | fold change of Cadaverine concentration (Escherichia coli IAI1 [10]) | fold change of Cadaverine concentration [11] | fold change of 2-Phenylethylamine concentration [12] |
| --- | --- | --- | --- | --- | --- | --- | --- | --- | --- | --- | --- | --- |
| CC1=NNC(=O)N(/N=C/c2cccnc2)C1 | 1.04 | 0.951 | 0.97 | 1.03 | 1.03 (inactive) | 1.02 (inactive) | 1.01 (inactive) | 0.906 (inactive) | 0.945 (inactive) | 1.08 (inactive) | 0.99 (inactive) | 1.02 (inactive) |
| CN1[C@@H]2CC[C@H]1C[C@@H](OC1c3ccccc3CCc3ccccc31)C2 [Deptropine citrate] | 0.826 | 1 | 0.992 | 0.954 | 1.06 (inactive) | 1.17 (inactive) | 0.877 (inactive) | 1.04 (inactive) | 1.02 (inactive) | 1.11 (inactive) | 0.999 (inactive) | 0.928 (inactive) |
| CCCC(C)C1(CC)C(=O)NC(=O)NC1=O (centres undefined) [Pentobarbital] | 1.06 | 1.08 | 0.979 | 0.814 | 1.07 (inactive) | 0.993 (inactive) | 1.02 (inactive) | 1.1 (inactive) | 1.02 (inactive) | 1.01 (inactive) | 0.988 (inactive) | 1.04 (inactive) |
| C[C@@H]1[C@@H](c2ccc(Cl)cc2)SC(=O)N1C(=O)NC1CCCCC1 | 1.01 | 1.08 | 1.07 | 1 | 0.918 (inactive) | 0.989 (inactive) | 0.913 (inactive) | 0.955 (inactive) | 1.03 (inactive) | 0.972 (inactive) | 1.02 (inactive) | 0.882 (inactive) |
| CS(=O)(=O)NC(=O)c1cc(Oc2ccc(C(F)(F)F)cc2Cl)ccc1[N+](=O)[O-] | 0.96 | 0.996 | 1.08 | 1 | 0.93 (inactive) | 0.985 (inactive) | 1.02 (inactive) | 1.04 (inactive) | 1.01 (inactive) | 1.01 (inactive) | 1.02 (inactive) | 0.99 (inactive) |
| CC(C)N(C)S(=O)(=O)NC(=O)c1cc(-n2c(=O)cc(C(F)(F)F)n(C)c2=O)c(F)cc1Cl | 0.954 | 0.981 | 1 | 1.03 | 0.99 (inactive) | 1.03 (inactive) | 0.884 (inactive) | 0.983 (inactive) | 0.985 (inactive) | 1.01 (inactive) | 0.993 (inactive) | 0.819 (inactive) |
| CCOCn1c(-c2ccc(Cl)cc2)c(C#N)c(Br)c1C(F)(F)F | 0.89 | 1 | 1.01 | 0.948 | 1 (inactive) | 0.999 (inactive) | 1.02 (inactive) | 1.03 (inactive) | 0.999 (inactive) | 1.03 (inactive) | 0.983 (inactive) | 1.01 (inactive) |
| COc1cccc(C2(O)CCCCC2CN(C)C)c1 (centres undefined) [Tramadol hydrochloride] | 1.04 | 0.988 | 0.985 | 1.12 | 1.04 (inactive) | 1.06 (inactive) | 0.925 (inactive) | 1.05 (inactive) | 1.02 (inactive) | 0.969 (inactive) | 1 (inactive) | 0.873 (inactive) |
| Fc1ccc(C(OCCN2CCN(CCCc3ccccc3)CC2)c2ccc(F)cc2)cc1 | 1.09 | 1 | 1 | 0.845 | 0.974 (inactive) | 0.97 (inactive) | 0.638 (active) | 1.01 (inactive) | 0.993 (inactive) | 0.998 (inactive) | 1 (inactive) | 0.771 (active) |
| Nc1nc(N)nc(NC2CC2)n1 [Cyromazine] | 1.07 | 1.02 | 1.01 | 1.03 | 0.979 (inactive) | 1.02 (inactive) | 0.995 (inactive) | 1.02 (inactive) | 1.03 (inactive) | 0.979 (inactive) | 1 (inactive) | 1 (inactive) |
| CCC(=O)O[C@@](Cc1ccccc1)(c1ccccc1)[C@@H](C)CN(C)C [Levopropoxyphene napsylate] | 1.06 | 1.03 | 1.05 | 1.18 | 0.942 (inactive) | 1.04 (inactive) | 1.01 (inactive) | 1.03 (inactive) | 1 (inactive) | 1.03 (inactive) | 1.01 (inactive) | 1.03 (inactive) |
| CCc1cccc(C)c1N(C(=O)CCl)[C@@H](C)COC | 1.01 | 1.01 | 0.995 | 0.912 | 1.01 (inactive) | 1.07 (inactive) | 1.01 (inactive) | 1.02 (inactive) | 0.999 (inactive) | 0.998 (inactive) | 0.997 (inactive) | 1.04 (inactive) |
| CCCSP(=O)(OCC)Oc1ccc(Br)cc1Cl (centres undefined) | 0.919 | 0.968 | 1.03 | 0.964 | 1.01 (inactive) | 1.03 (inactive) | 0.941 (inactive) | 1 (inactive) | 1.02 (inactive) | 1.03 (inactive) | 0.995 (inactive) | 0.9 (inactive) |
| C[C@]12C/C(=C/O)C(=O)C[C@@H]1CC[C@@H]1[C@@H]2CC[C@@]2(C)[C@H]1CC[C@]2(C)O [Oxymetholone] | 1.21 | 1.01 | 1 | 1.16 | 0.984 (inactive) | 0.861 (inactive) | 0.223 (active) | 1.02 (inactive) | 1.02 (inactive) | 1 (inactive) | 1.01 (inactive) | 0.271 (active) |
| CC(COc1ccc(Oc2ccccc2)cc1)Oc1ccccn1 (centres undefined) | 1.06 | 0.987 | 1.01 | 0.945 | 1.02 (inactive) | 1.02 (inactive) | 1.06 (inactive) | 1.01 (inactive) | 1.03 (inactive) | 1.02 (inactive) | 1.02 (inactive) | 1.08 (inactive) |
| CC(C)N1C(=O)c2ccccc2NS1(=O)=O | 1.02 | 1.03 | 0.992 | 1.17 | 0.978 (inactive) | 0.976 (inactive) | 0.99 (inactive) | 0.969 (inactive) | 0.979 (inactive) | 0.979 (inactive) | 0.987 (inactive) | 1.03 (inactive) |
| CCCCN(CCCC)SN(C)C(=O)Oc1cccc2c1OC(C)(C)C2 | 1.06 | 1.03 | 1.01 | 0.993 | 1.01 (inactive) | 0.965 (inactive) | 1.01 (inactive) | 1.05 (inactive) | 1.02 (inactive) | 1.03 (inactive) | 0.998 (inactive) | 0.987 (inactive) |
| CC[C@@H](C(N)=O)N1CCCC1=O [Levetiracetam] | 1.02 | 1.01 | 1.08 | 0.829 | 0.827 (inactive) | 1.06 (inactive) | 1.07 (inactive) | 1.06 (inactive) | 0.951 (inactive) | 1.02 (inactive) | 1.05 (inactive) | 1.07 (inactive) |
| COc1ccc(CN2CCNCC2)c(OC)c1OC [Trimetazidine dihydrochloride] | 0.945 | 0.975 | 0.973 | 1.15 | 1.12 (inactive) | 1.05 (inactive) | 1.03 (inactive) | 0.973 (inactive) | 1.02 (inactive) | 1.01 (inactive) | 0.971 (inactive) | 1.03 (inactive) |
| CC(=O)NC1CCSC1=O (centres undefined) [Citiolone] | 1.15 | 0.993 | 1.07 | 1 | 0.819 (inactive) | 1.05 (inactive) | 1.17 (inactive) | 1.02 (inactive) | 0.93 (inactive) | 0.99 (inactive) | 1.06 (inactive) | 1.31 (inactive) |
| CC(C)N1C(=O)N(c2ccccc2)CS/C1=N\C(C)(C)C | 1.04 | 1.03 | 1.03 | 0.99 | 0.967 (inactive) | 1.03 (inactive) | 1.03 (inactive) | 1.02 (inactive) | 1.03 (inactive) | 1.06 (inactive) | 1.01 (inactive) | 0.961 (inactive) |
| C=CCN1CC[C@]23c4c5ccc(O)c4O[C@H]2C(=O)CC[C@@]3(O)[C@H]1C5 [Naloxone hydrochloride] | 1.22 | 1.04 | 1.03 | 1.24 | 1.04 (inactive) | 1.01 (inactive) | 0.998 (inactive) | 1.02 (inactive) | 0.997 (inactive) | 0.994 (inactive) | 0.997 (inactive) | 0.985 (inactive) |
| C[C@]12CC[C@H](O)C[C@@H]1CC[C@@H]1[C@@H]2CC[C@]2(C)C(=O)CC[C@@H]12 [Epiandrosterone] | 1.01 | 1.01 | 0.974 | 0.678 | 1.04 (inactive) | 0.953 (inactive) | 0.973 (inactive) | 0.99 (inactive) | 1.02 (inactive) | 1.02 (inactive) | 1 (inactive) | 0.962 (inactive) |
| c1ccc2c(c1)ccc1c3ccccc3sc21 [Benzo[b]naphtho[2,1-d]thiophene] | 0.989 | 0.988 | 1.11 | 1.07 | 1.02 (inactive) | 0.962 (inactive) | 1.01 (inactive) | 1.01 (inactive) | 1.03 (inactive) | 0.992 (inactive) | 1.01 (inactive) | 0.99 (inactive) |
| c1cc2c3c(cccc3c1)CC2 [Acenaphthene] | 1.04 | 1.01 | 0.974 | 0.995 | 1.04 (inactive) | 0.986 (inactive) | 1.01 (inactive) | 1.02 (inactive) | 1.02 (inactive) | 1.03 (inactive) | 0.982 (inactive) | 1.05 (inactive) |
| c1ccc2c(c1)Nc1ccccc1S2 [Phenothiazine] | 1.09 | 0.906 | 0.937 | 1.02 | 0.931 (inactive) | 0.995 (inactive) | 1.01 (inactive) | 0.944 (inactive) | 0.953 (inactive) | 1.03 (inactive) | 0.973 (inactive) | 0.974 (inactive) |
| NCC(O)c1ccc(O)cc1 (centres undefined) [Octopamine hydrochloride] | 0.798 | 1.03 | 0.986 | 0.994 | 1.04 (inactive) | 1.04 (inactive) | 0.937 (inactive) | 1.11 (inactive) | 1.02 (inactive) | 1.01 (inactive) | 1 (inactive) | 0.875 (inactive) |
